According to ChEMBL document CHEMBL2218924, “A broad activity screen in support of a chemogenomic map for kinase signalling research and drug discovery” (Biochem J, 2013):

Key:
[1] = molecular target: T1, Serine/threonine-protein kinase BRSK1 (Homo sapiens) (UniProt Q8TDC3); details: at 1 µM
T1 sequence (whole entry): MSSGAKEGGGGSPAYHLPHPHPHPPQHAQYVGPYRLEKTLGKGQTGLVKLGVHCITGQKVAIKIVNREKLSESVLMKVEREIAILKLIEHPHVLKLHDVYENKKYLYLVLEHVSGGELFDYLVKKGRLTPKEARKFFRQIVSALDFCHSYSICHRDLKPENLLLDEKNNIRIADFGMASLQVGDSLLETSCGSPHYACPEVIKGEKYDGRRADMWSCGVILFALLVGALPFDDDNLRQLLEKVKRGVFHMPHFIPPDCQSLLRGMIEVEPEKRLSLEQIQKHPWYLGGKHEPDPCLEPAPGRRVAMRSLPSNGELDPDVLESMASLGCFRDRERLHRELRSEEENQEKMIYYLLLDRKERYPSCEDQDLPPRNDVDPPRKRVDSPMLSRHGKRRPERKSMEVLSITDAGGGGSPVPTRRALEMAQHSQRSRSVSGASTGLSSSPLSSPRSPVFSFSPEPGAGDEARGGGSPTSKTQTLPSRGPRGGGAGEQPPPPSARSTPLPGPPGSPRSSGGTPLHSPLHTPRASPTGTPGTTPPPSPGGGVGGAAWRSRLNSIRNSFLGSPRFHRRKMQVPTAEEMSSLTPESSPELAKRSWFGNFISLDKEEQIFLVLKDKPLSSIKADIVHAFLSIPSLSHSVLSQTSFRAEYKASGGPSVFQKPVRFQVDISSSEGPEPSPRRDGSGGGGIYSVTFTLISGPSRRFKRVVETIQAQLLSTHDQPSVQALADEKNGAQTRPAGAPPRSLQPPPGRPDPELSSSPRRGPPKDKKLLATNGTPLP

[2] = molecular target: T1, Serine/threonine-protein kinase BRSK1 (Homo sapiens); details: at 10 µM
[3] = molecular target: T2, Serine/threonine-protein kinase BRSK2 (Homo sapiens) (UniProt Q8IWQ3); details: at 1 µM
T2 sequence (whole entry): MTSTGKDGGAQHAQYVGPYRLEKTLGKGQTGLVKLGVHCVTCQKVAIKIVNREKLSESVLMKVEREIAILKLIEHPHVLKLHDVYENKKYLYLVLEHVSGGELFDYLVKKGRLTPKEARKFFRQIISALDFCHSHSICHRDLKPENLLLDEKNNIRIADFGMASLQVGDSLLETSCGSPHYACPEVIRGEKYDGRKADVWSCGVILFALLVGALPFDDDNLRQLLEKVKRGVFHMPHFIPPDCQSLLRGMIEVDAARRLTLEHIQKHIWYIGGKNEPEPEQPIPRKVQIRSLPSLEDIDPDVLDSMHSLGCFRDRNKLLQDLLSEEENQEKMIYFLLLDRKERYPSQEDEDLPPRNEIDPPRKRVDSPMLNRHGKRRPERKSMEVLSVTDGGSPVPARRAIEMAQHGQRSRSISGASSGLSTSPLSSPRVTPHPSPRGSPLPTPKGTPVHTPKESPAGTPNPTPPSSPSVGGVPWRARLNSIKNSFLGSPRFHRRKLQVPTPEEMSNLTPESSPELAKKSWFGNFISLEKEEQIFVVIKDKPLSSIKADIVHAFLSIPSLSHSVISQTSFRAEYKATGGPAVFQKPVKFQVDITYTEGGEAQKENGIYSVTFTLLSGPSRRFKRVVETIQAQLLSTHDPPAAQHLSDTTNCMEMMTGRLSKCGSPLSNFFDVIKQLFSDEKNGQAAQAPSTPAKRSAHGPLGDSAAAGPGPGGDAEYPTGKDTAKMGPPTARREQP

[4] = molecular target: T2, Serine/threonine-protein kinase BRSK2 (Homo sapiens); details: at 10 µM
[5] = molecular target: T3, Cyclin-dependent kinase 1/cyclin B1 (Homo sapiens) (UniProt P06493+P14635); details: at 1 µM
T3 sequence (P06493 whole entry, looked up): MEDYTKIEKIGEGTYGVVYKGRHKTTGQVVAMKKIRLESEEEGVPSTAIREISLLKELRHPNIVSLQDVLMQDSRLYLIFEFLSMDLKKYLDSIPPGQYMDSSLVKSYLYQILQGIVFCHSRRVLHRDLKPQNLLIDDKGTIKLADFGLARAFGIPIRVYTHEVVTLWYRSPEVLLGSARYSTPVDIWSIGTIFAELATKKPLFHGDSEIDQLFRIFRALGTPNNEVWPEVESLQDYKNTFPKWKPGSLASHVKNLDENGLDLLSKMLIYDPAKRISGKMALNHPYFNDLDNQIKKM
T3 sequence (P14635 whole entry, looked up): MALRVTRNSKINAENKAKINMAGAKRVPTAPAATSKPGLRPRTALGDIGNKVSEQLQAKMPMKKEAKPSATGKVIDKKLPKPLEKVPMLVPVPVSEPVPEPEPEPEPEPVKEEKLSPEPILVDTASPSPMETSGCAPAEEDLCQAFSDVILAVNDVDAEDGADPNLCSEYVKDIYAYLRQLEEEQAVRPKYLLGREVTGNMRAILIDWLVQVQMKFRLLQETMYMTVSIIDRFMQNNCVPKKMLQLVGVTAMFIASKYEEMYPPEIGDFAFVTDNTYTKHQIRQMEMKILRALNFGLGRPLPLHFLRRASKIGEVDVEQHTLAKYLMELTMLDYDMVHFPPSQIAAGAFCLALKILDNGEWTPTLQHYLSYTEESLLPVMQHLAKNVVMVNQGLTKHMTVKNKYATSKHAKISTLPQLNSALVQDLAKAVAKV

[6] = molecular target: T3, Cyclin-dependent kinase 1/cyclin B1 (Homo sapiens); details: at 10 µM
[7] = molecular target: T4, Cyclin-dependent kinase 2/cyclin A (Homo sapiens) (UniProt P24941+P20248+P78396); details: at 1 µM
[8] = molecular target: T4, Cyclin-dependent kinase 2/cyclin A (Homo sapiens); details: at 10 µM
[9] = molecular target: T5, Cyclin-dependent kinase 2/cyclin E (Homo sapiens) (UniProt P24864+P24941+O96020); details: at 1 µM
[10] = molecular target: T5, Cyclin-dependent kinase 2/cyclin E (Homo sapiens); details: at 10 µM
[11] = molecular target: T6, CDK3/cyclin E (Homo sapiens) (UniProt P24864+O96020+Q00526); details: at 1 µM
T6 sequence (O96020 whole entry, looked up): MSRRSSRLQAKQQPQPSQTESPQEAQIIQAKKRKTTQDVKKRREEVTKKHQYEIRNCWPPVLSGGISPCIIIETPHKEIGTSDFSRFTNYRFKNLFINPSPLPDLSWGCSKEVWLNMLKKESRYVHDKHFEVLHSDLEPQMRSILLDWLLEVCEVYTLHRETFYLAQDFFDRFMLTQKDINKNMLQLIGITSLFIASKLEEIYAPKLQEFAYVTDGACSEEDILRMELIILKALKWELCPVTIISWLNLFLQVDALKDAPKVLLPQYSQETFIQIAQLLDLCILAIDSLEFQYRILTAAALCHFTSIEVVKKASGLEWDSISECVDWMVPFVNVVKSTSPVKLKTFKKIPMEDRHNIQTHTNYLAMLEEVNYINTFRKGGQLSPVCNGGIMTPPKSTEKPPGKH
T6 sequence (P24864 whole entry, looked up): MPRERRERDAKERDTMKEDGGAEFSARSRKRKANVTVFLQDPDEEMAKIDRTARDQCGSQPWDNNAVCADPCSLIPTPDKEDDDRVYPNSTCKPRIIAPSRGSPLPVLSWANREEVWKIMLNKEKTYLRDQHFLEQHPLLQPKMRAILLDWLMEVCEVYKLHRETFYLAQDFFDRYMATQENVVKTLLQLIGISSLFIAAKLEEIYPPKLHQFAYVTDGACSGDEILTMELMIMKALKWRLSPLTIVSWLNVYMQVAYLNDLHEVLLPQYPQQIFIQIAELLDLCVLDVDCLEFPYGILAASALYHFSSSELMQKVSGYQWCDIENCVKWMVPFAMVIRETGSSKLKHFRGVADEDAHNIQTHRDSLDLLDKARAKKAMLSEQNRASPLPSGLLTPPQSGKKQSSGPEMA
T6 sequence (Q00526 whole entry, looked up): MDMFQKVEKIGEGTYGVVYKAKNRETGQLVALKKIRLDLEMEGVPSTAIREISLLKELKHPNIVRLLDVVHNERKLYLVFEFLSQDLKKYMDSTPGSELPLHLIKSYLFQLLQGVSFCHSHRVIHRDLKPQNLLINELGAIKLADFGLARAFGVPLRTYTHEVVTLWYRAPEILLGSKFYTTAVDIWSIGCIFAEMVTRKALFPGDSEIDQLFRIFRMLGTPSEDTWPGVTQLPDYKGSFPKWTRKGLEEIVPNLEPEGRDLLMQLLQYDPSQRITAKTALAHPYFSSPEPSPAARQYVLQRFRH

[12] = molecular target: T6, CDK3/cyclin E (Homo sapiens); details: at 10 µM
[13] = molecular target: T7, Cyclin-dependent kinase 5/CDK5 activator 1 (Homo sapiens) (UniProt Q00535+Q15078); details: at 1 µM
Target sequence in this assay (Q00535 whole entry): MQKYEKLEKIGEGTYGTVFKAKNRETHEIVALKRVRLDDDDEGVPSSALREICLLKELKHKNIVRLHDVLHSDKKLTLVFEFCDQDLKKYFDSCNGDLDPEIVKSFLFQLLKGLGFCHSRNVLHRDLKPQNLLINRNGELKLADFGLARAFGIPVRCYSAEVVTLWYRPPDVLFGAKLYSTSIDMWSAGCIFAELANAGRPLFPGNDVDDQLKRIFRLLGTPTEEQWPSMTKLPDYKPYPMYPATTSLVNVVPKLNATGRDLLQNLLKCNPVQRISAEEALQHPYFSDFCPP
Target sequence in this assay (Q15078 99-307 partner limits assumed): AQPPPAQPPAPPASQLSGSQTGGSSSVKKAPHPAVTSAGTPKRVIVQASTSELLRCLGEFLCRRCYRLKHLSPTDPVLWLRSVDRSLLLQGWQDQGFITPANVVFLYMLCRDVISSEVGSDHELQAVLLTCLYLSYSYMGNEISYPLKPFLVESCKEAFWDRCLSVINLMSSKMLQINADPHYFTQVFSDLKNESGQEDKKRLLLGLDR

[14] = molecular target: T7, Cyclin-dependent kinase 5/CDK5 activator 1 (Homo sapiens); details: at 10 µM
[15] = molecular target: T7, Cyclin-dependent kinase 5/CDK5 activator 1 (Homo sapiens); details: at 1 µM; remark: listed apart in the source
[16] = molecular target: T7, Cyclin-dependent kinase 5/CDK5 activator 1 (Homo sapiens); details: at 10 µM; remark: listed apart in the source
Target sequence in this assay (Q00535 whole entry): as the sequence (Q00535 whole entry) above
Target sequence in this assay (Q15078 99-307 partner limits assumed): as the sequence (Q15078 99-307 partner limits assumed) above

[17] = molecular target: T8, CDK6/cyclin D3 (Homo sapiens) (UniProt P30281+Q00534); details: at 1 µM
[18] = molecular target: T8, CDK6/cyclin D3 (Homo sapiens); details: at 10 µM
[19] = molecular target: T9, Cyclin-dependent kinase 7/ cyclin H (Homo sapiens) (UniProt P51946+P50613); details: at 1 µM
[20] = molecular target: T9, Cyclin-dependent kinase 7/ cyclin H (Homo sapiens); details: at 10 µM

SMILES	residual activity [1] [%]	residual activity [2] [%]	residual activity [3] [%]	residual activity [4] [%]	residual activity [5] [%]	residual activity [6] [%]	residual activity [7] [%]	residual activity [8] [%]	residual activity [9] [%]	residual activity [10] [%]	residual activity [11] [%]	residual activity [12] [%]	residual activity [13] [%]	residual activity [14] [%]	residual activity [15] [%]	residual activity [16] [%]	residual activity [17] [%]	residual activity [18] [%]	residual activity [19] [%]	residual activity [20] [%]
COc1cc2ncnc(N3CCN(C(=O)Nc4ccc(Oc5ccccc5)cc4)CC3)c2cc1OC	79	91	113	126	119	109	117	92	98	96	79	75	95	55	108	75	82	86	90	93
Cn1cnc2cc3c(Nc4cccc(Br)c4)ncnc3cc21	58	13	91	62	103	94	132	87	110	102	102	81	96	104	98	90	99	92	84	102
O=C(Nc1cccc(Nc2cc(Nc3cccc(C(F)(F)F)c3)ncn2)c1)C1CC1	67	29	83	47	92	89	120	71	99	76	100	77	89	63	101	57	94	69	88	80
O=[N+]([O-])c1ccc(-c2nc(-c3ccc(F)cc3)c(-c3ccncc3)[nH]2)cc1	97	101	118	103	102	103	90	79	105	96	91	85	95	94	108	98	101	101	101	90
CCC(=O)Nc1ccc2ncnc(Nc3cccc(Br)c3)c2c1	55	17	97	63	114	107	135	101	106	104	101	78	102	113	79	101	84	81	86	95
COc1ccc(S(=O)(=O)N(CCO)c2ccccc2CN(C)C/C=C/c2ccc(Cl)cc2)cc1	81	63	114	88	117	90	76	64	106	95	92	80	91	84	90	97	97	86	102	88
Cn1cc(/C=C2\C(=O)Nc3ccc(S(N)(=O)=O)cc32)c2ccccc21	23	3	36	19	34	39	68	46	67	52	69	34	42	17	33	34	93	56	13	4
Cc1ccc(NC2=CC(=O)c3sc(C)nc3C2=O)cc1	101	105	110	97	101	106	91	91	97	91	92	95	102	97	107	87	91	85	97	85
O=C1NC(=O)/C(=C\c2ccc3nccnc3c2)S1	59	65	78	77	79	31	132	47	94	98	96	68	96	64	97	74	91	86	89	80
O=C1NC(=O)/C(=C/c2ccc3c(c2)OC(F)(F)O3)S1	86	71	76	62	101	104	140	96	102	113	104	89	102	91	101	94	98	90	88	86
Cc1ccc(S(=O)(=O)/C=C/C#N)cc1	83	99	113	77	106	102	124	91	91	105	93	96	102	101	100	80	95	93	101	90
NC(=O)c1ccc2[nH]c(-c3ccc(Oc4ccc(Cl)cc4)cc3)nc2c1	83	81	116	88	93	56	82	83	91	87	87	80	68	31	83	55	93	82	99	98
COc1cccc(-c2cc(=O)c3ccccc3o2)c1N	101	103	123	98	99	99	93	10	96	85	90	84	102	99	112	89	102	100	103	89
COc1cc2ncnc(Nc3ccc(Oc4ccccc4)cc3)c2cc1OC	55	60	89	102	99	102	130	101	106	106	94	91	108	92	98	109	101	92	98	100
CC(C)n1cnc2c(NCc3ccccc3)nc(NCCCO)nc21	105	100	110	99	90	55	58	11	39	8	71	23	40	8	53	8	94	86	62	12
O=c1cc(-c2cccc3c2Sc2ccccc2S3)oc(N2CCOCC2)c1	102	96	107	96	101	77	96	78	101	87	99	97	95	94	112	90	101	85	121	80
CO[C@H]1C[C@@H]2CC[C@@H](C)[C@@](O)(O2)C(=O)C(=O)N2CCCC[C@H]2C(=O)O[C@H]([C@H](C)C[C@@H]2CC[C@@H](O)[C@H](OC)C2)CC(=O)[C@H](C)/C=C(\C)[C@@H](O)[C@@H](OC)C(=O)[C@H](C)C[C@H](C)/C=C/C=C/C=C/1C	70	68	97	139	120	108	129	113	105	96	90	86	90	92	78	100	88	89	88	94
Oc1ccc(-c2nc(-c3ccc(F)cc3)c(-c3ccncc3)[nH]2)cc1	102	63	124	90	101	92	95	88	108	91	109	93	105	91	127	99	123	109	104	102
O=Nc1c(-c2c(O)[nH]c3ccccc23)[nH]c2ccccc12	13	12	10	5	35	19	19	5	6	-1	5	0	3	2	5	1	16	5	42	16
Cc1cc(Nc2nc(-c3ccccc3)nc3ccccc23)n[nH]1	57	12	59	7	97	68	67	25	70	15	63	19	69	32	71	31	53	9	19	1
Nc1cccc(-c2cc3c(Oc4cccc(O)c4)ncnc3[nH]2)c1	45	8	75	20	81	33	74	27	91	41	82	34	53	12	72	14	101	64	101	67
O=C1Nc2ccccc2/C1=C1/Nc2ccccc2/C1=N\OCCC(O)CO (stereo not given)	26	39	33	4	25	6	12	11	9	4	21	2	4	4	6	5	16	4	19	2
CC(=O)O/N=C1\C(=C2\C(=O)Nc3cc(Br)ccc32)Nc2ccccc21	48	24	52	21	90	34	60	24	42	9	12	2	35	10	60	9	91	54	78	45
O=C1NC(=O)c2cc(Nc3ccc(F)cc3)c(Nc3ccc(F)cc3)cc21	48	56	107	92	111	90	129	79	98	69	86	66	112	49	81	60	98	86	78	112
O=C1Nc2cc(Br)ccc2/C1=C1/Nc2ccccc2/C1=N\O	33	12	4	6	54	12	37	38	3	7	0	1	6	10	2	9	40	5	34	13
O=C1c2ccccc2-[n+]2ccc3c([nH]c4ccccc43)c21	75	74	112	89	112	107	84	77	92	97	87	81	72	82	108	82	87	82	99	83
COc1ccc(CNc2nc(N(CCO)CCO)nc3c2ncn3C(C)C)cc1	91	92	114	99	81	26	24	3	18	0	52	9	11	2	18	2	91	77	94	36
